Experimental data published in publication PMC4552634, “A New Set of Chemical Starting Points with Plasmodium falciparum Transmission-Blocking Potential for Antimalarial Drug Discovery” (PLoS ONE, 2015).
Read-outs that look alike come from different tables or passages of the source. Among all 13,000 compounds or so, about 3,200 (25%) showed an effect of 50% or more. This is one part of the list.

Test system: P. falciparum stage V gametocytes
Set-up: BacTiter-Glo ATP luminescence viability of purified stage V gametocytes in 384-well plates, per cent inhibition versus DMSO
Settings: 48 h, 5 µM, inhibitor

SMILES	% Inhibition	% Inhibition (% Inhibition)
CCn1cc(-c2nc(-c3cc(OC)cc(OC)c3)no2)c(=O)c2ccccc21 [TCMDC-125155]	51.09%	–
COc1ccc(-c2ccccc2)cc1NC(=S)NC1CCC(CN2CCC(c3c[nH]c4ccccc34)CC2)CC1 (stereo not drawn) [TCMDC-140182]	–	85.27%
Clc1ccc2c(Cl)c(CNCCCNc3nc4ccccc4[nH]3)[nH]c2c1 [TCMDC-139967]	-22.32%	–
Cc1ccc(CN=C(N)NC(=O)c2nc(Cl)c(NCc3ccc(Cl)cc3)nc2N)c(C)c1 [TCMDC-138938]	26.05%	–
CC(C)[C@H](NC(=O)NC1CCC(CCN2C3CCC2CC(OC(=O)C(CO)c2ccccc2)C3)CC1)C(O)(c1ccccc1)c1ccccc1 (stereo partly drawn) [TCMDC-136457]	-19.47%	–
c1cc(-c2ccc(CNC3CC3)cc2)cc(-c2nc3ccccc3[nH]2)c1 [TCMDC-132538]	-44.27%	–
O=C(Nc1ccc(Br)cc1)N1CCC(n2c(-c3ccccc3)nc3cccnc32)CC1 [TCMDC-124743]	60.37%	–
COc1cc(-c2nc(-c3ccc4c(c3)CCC4=NO)c(-c3ccncc3)[nH]2)ccc1OCCN1CCN(C)CC1 [TCMDC-141256]	-11.77%	–
Cc1cc(F)ccc1[C@H]1C[C@H](N2CCOCC2)CCN1C(=O)N(C)[C@@H](C)c1cc(C(F)(F)F)cc(C(F)(F)F)c1 [TCMDC-138838]	17.17%	–
Cc1ccc(C2(CN3CCC(NC(=O)c4ccn[nH]4)CC3)CCCCC2)cc1 [TCMDC-124839]	64.93%	–
COc1ccccc1CCNC(=O)c1cc(Br)cc(N2CCN(c3ccncc3)CC2)c1 [TCMDC-135148]	-33.58%	–
O=C(NCCc1ccccc1)N(Cc1ccccc1-c1cccc(CNCCc2ccccc2)c1)C1CCN(Cc2ccccc2)CC1 [TCMDC-140610]	46.01%	–
COc1ccc2nccc([C@@H](O)CN3CCC(NC(=O)c4cccc(C(=O)c5ccccc5)c4)CC3)c2c1 [TCMDC-141283]	-43.58%	–
O=C(/C=C/c1ccc(Cl)c(Cl)c1)NCCCCCN1CCCN(C(=S)Nc2ccc(Cl)cc2)CC1 [TCMDC-135893]	2.458%	–
FC(F)(F)COc1ccc(CNCCCCCCNCc2ccc(OCC(F)(F)F)c3ccccc23)c2ccccc12 [TCMDC-137853]	131%	–
COc1ccc(-c2ccccc2)cc1NC(=S)NC1CCC(CN2CCC(c3c[nH]c4ccccc34)CC2)CC1 (stereo not drawn) [TCMDC-140200]	–	105.5%
Cc1[nH]c(C)c(-c2ccc(Oc3ccc(Cl)c(Cl)c3)cc2)c(=O)c1Cl [TCMDC-137396]	73.66%	–
NCc1ccc(CNCc2cccc(-c3cccc(-c4nc5ccccc5[nH]4)c3)c2)cc1 [TCMDC-132817]	74.49%	–
COc1cc2nc(NCCc3ccccc3)nc(NCc3cnn(C)c3C)c2cc1OC [TCMDC-135459]	100.1%	–
COc1ccnc(NCCCNCc2cn(S(=O)(=O)c3ccccc3)c3ccccc23)c1 [TCMDC-140380]	99.09%	–
CS(=O)(=O)c1ccccc1CNC(=O)c1ccc(-c2cccc(-c3nc4cc(C(F)(F)F)ccc4[nH]3)c2)cc1 [TCMDC-132504]	-46.91%	–

SMILES	% Inhibition	% Inhibition (% Inhibition)
COc1cccc(-c2cnc(N)c(-c3nc4ccc(C(F)(F)F)cc4[nH]3)c2)c1 [TCMDC-138790]	13.24%	–
CC[C@H]1CN2CC[C@@H]1C[C@H]2[C@H](O)c1cc(N2CCC(N3CCCCC3)CC2)nc2ccc(OC)cc12 [TCMDC-141442]	105.7%	–
CC(C)(C)C(=O)Nc1ccccc1Oc1ccc(Cl)cc1 [TCMDC-137332]	6.336%	–
Cn1ccnc1CNC(=O)c1ccc(-c2cccc(-c3nc4cc(C(F)(F)F)ccc4[nH]3)c2)cc1 [TCMDC-132357]	7.087%	–
COc1ccc(C=CC(=O)N2CCC(CN3CCC(c4c[nH]c5ccccc45)CC3)CC2)cc1OC [TCMDC-139944]	-13.45%	–
Oc1ccc(Cl)cc1CN1CCC(CCOC(c2ccccc2)c2ccc(Cl)cc2)CC1 (stereo not drawn) [TCMDC-136035]	13.31%	–
CN(c1ccc2c(c1)nc(NC(=O)C1(c3cc(F)ccc3F)CC1)n2C)c1ccnc(Nc2cccc(CS(C)(=O)=O)c2)n1 [TCMDC-141964]	-60.83%	–
CCC(NC(=O)c1ccccc1NC(=O)c1ccc(C)cc1)C(=O)OC (stereo not drawn) [TCMDC-124179]	51.66%	–
O=C1CSc2ccc(CNC3CCN(CCc4c(F)cnc5ccc(F)cc45)CC3)nc2N1 [TCMDC-135095]	-0.4072%	–
O=C(C=Cc1ccccc1)Nc1ccc(C#CC=Cc2ccc(NC(=O)C=Cc3ccccc3)cc2)cc1 [TCMDC-125718]	-11.21%	–
O=C(/C=C/c1ccc(Cl)c(Cl)c1)NCCCCCN1CCC(NC(=O)Nc2cc(Cl)nc(Cl)c2)CC1 [TCMDC-135889]	-21.96%	–
O=C(Nc1cccc(C(F)(F)F)c1)c1cccc(S(=O)(=O)NCC2CCCN(Cc3ccccc3)C2)c1 (stereo not drawn) [TCMDC-133685]	-6.422%	–
CCCC(=O)NC(c1ccc(C)cc1)c1ccc2cccnc2c1O (stereo not drawn) [TCMDC-123605]	92.74%	–
COc1ccc(NC(=O)NC2CCN(c3ccnc4cc(Cl)ccc34)CC2)cc1 [TCMDC-133573]	-92.42%	–
CSc1cccc(Nc2nc3ccc(S(=O)(=O)NC(C)C(C)C)cc3n2[C@H](C)C(C)(C)C)c1 (stereo partly drawn) [TCMDC-136239]	-63.84%	–
N#Cc1c(-c2ccccc2)cn2c1[nH]c(=O)c1ccccc12 [TCMDC-124997]	14.43%	–
CC(C)c1ccc2[nH]c(C(=O)NC3CCC(N4CCCc5ccc(C#N)cc5C4)CC3)cc2c1 (stereo not drawn) [TCMDC-133503]	-23.75%	–
CCCNCc1ccc(-c2ccc(CN(Cc3cnc(C)cn3)C(=O)/C=C/c3ccccc3C)cc2)nc1 [TCMDC-141545]	35.86%	–
COc1cccc(-c2ccc(C(=O)NC3CCN(Cc4ccc(C(C)(C)C)cc4)CC3)s2)c1 [TCMDC-134353]	-20.06%	–
Cc1noc(C)c1-c1ccc2c(Nc3ccc(C#N)cc3)c(C(N)=O)cnc2c1 [TCMDC-136029]	27.78%	–
CC(=O)Nc1ccc(-c2nc3ccc(-c4nc5ccc(NC(C)=O)cc5[nH]4)cc3[nH]2)cc1 [TCMDC-125761]	0.4612%	–
